Over roughly 16,000 sequences, “rpm ratio (pull-down/input)” has its median near 0.5; the highest 2% begin near 5.5. What follows is part of a selection rich in the highest values, with near analogues and random picks from the rest.

In the test the target is T1, MBP-FoxP3dN (Mus musculus, UniProt Q99JB6 188-423).
T1 sequence: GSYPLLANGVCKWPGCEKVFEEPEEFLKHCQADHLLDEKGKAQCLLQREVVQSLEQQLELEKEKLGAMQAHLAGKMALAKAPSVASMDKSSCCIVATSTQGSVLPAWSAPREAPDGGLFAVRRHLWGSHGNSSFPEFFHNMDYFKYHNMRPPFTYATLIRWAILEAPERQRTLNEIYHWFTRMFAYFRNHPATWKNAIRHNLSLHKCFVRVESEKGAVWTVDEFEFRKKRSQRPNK
As to the kind of experiment: PD-seq (MBP pull-down with sequencing); 20 mM Tris-HCl pH 7.5, 100 mM NaCl, 1.5 mM MgCl2, 0.4 uM protein, 0.1 uM dsDNA library, 30 min, room temperature, amylose pull-down; high values mean tight binding. As to conditions: protein: recombinant; tags: His6-MBP; chain copies: 2; dsDNA, one strand shown. Summed up: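 Binding is given as reads-per-million enrichment, pull-down over input, with replicates pooled. The bait was an N-terminus-lacking mouse FoxP3 or FoxP1 fragment with a His6-MBP tag, expressed in E. coli and used at 0.4 µM with 0.1 µM Klenow-filled degenerate double-stranded DNA library for 30 min at room temperature in Tris pH 7.5 buffer with NaCl and MgCl2. Amylose resin pull-down with three washes was followed by proteinase K release, PCR barcoding and Illumina sequencing.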
With “GATGATTGTTCTCCCAGCTGATGAATTAGCACTTTCGAGTAAACAAATTTTCCTAATCTTTCTGTTCAAGCGCCATCTAC”, the binding signal is 0.435 RPM ratio (pull-down/input).
In the case of “GATGATTGTTCTCCCAGCTGATGAATTGCCCCCTTCGAGTAAACAAATTTTCCTAATCTTTCTGTTCAAGCGCCATCTAC”, the binding signal is 0.413 RPM ratio (pull-down/input).
With “GATGATTGTTCTCCCAGCTGATGAATTGACTCTCTCGAGTAAACAAATTTTCCTAATCTTTCTGTTCAAGCGCCATCTAC”, the binding signal was 0.425 RPM ratio (pull-down/input).
On to “GATGATTGTTCTCCCAGCTGATGAATTATTGGAGTCGAGTAAACAAATTTTCCTAATCTTTCTGTTCAAGCGCCATCTAC”, for which the binding signal was 0.296 RPM ratio (pull-down/input).
With “GATGATTGTTCTCCCAGCTGATGAATTAGGATGGTCGAGTAAACAAATTTTCCTAATCTTTCTGTTCAAGCGCCATCTAC” the figure was 0.492 RPM ratio (pull-down/input); with “GATGATTGTTCTCCCAGCTGATGAATTCTCCGCCTCGAGTAAACAAATTTTCCTAATCTTTCTGTTCAAGCGCCATCTAC”, 0.428 RPM ratio (pull-down/input).
With “GATGATTGTTCTCCCAGCTGATGAATTTGTGATGTCGAGTAAACAAATTTTCCTAATCTTTCTGTTCAAGCGCCATCTAC” the figure was 5.62 RPM ratio (pull-down/input); with “GATGATTGTTCTCCCAGCTGATGAATTGTAAGTGTCGAGTAAACAAATTTTCCTAATCTTTCTGTTCAAGCGCCATCTAC”, 0.84 RPM ratio (pull-down/input); with “GATGATTGTTCTCCCAGCTGATGAATTCCGCGCATCGAGTAAACAAATTTTCCTAATCTTTCTGTTCAAGCGCCATCTAC”, 1.39 RPM ratio (pull-down/input).
With “GATGATTGTTCTCCCAGCTGATGAATTCGCATCCTCGAGTAAACAAATTTTCCTAATCTTTCTGTTCAAGCGCCATCTAC” the figure was 5.74 RPM ratio (pull-down/input); with “GATGATTGTTCTCCCAGCTGATGAATTTGTATCTTCGAGTAAACAAATTTTCCTAATCTTTCTGTTCAAGCGCCATCTAC”, 5.56 RPM ratio (pull-down/input).
“GATGATTGTTCTCCCAGCTGATGAATTTCTGCTGTCGAGTAAACAAATTTTCCTAATCTTTCTGTTCAAGCGCCATCTAC”: the binding signal was 0.378 RPM ratio (pull-down/input).
With “GATGATTGTTCTCCCAGCTGATGAATTTTGCGCATCGAGTAAACAAATTTTCCTAATCTTTCTGTTCAAGCGCCATCTAC”, the binding signal is 1.98 RPM ratio (pull-down/input).
With “GATGATTGTTCTCCCAGCTGATGAATTTGTGTAGTCGAGTAAACAAATTTTCCTAATCTTTCTGTTCAAGCGCCATCTAC” the figure was 6.14 RPM ratio (pull-down/input); with “GATGATTGTTCTCCCAGCTGATGAATTGCTGAATTCGAGTAAACAAATTTTCCTAATCTTTCTGTTCAAGCGCCATCTAC”, 0.916 RPM ratio (pull-down/input); with “GATGATTGTTCTCCCAGCTGATGAATTTATATTATCGAGTAAACAAATTTTCCTAATCTTTCTGTTCAAGCGCCATCTAC”, 1.6 RPM ratio (pull-down/input).
With “GATGATTGTTCTCCCAGCTGATGAATTCCCTGTTTCGAGTAAACAAATTTTCCTAATCTTTCTGTTCAAGCGCCATCTAC” the figure was 0.346 RPM ratio (pull-down/input).
As to “GATGATTGTTCTCCCAGCTGATGAATTTGCGAATTCGAGTAAACAAATTTTCCTAATCTTTCTGTTCAAGCGCCATCTAC”, the binding signal was 1.18 RPM ratio (pull-down/input).
For the sequence “GATGATTGTTCTCCCAGCTGATGAATTTCTTGTGTCGAGTAAACAAATTTTCCTAATCTTTCTGTTCAAGCGCCATCTAC”, the binding signal was 1.59 RPM ratio (pull-down/input).
With “GATGATTGTTCTCCCAGCTGATGAATTCTCAGCATCGAGTAAACAAATTTTCCTAATCTTTCTGTTCAAGCGCCATCTAC” the figure was 0.635 RPM ratio (pull-down/input).
In the case of “GATGATTGTTCTCCCAGCTGATGAATTTGATTTATCGAGTAAACAAATTTTCCTAATCTTTCTGTTCAAGCGCCATCTAC”, the binding signal is 2.99 RPM ratio (pull-down/input).
With “GATGATTGTTCTCCCAGCTGATGAATTATATCTGTCGAGTAAACAAATTTTCCTAATCTTTCTGTTCAAGCGCCATCTAC” the figure was 0.544 RPM ratio (pull-down/input).
Consider “GATGATTGTTCTCCCAGCTGATGAATTTCGAACCTCGAGTAAACAAATTTTCCTAATCTTTCTGTTCAAGCGCCATCTAC”, for which the binding signal is 0.301 RPM ratio (pull-down/input).
In the case of “GATGATTGTTCTCCCAGCTGATGAATTCCACCTATCGAGTAAACAAATTTTCCTAATCTTTCTGTTCAAGCGCCATCTAC”, the binding signal was 0.432 RPM ratio (pull-down/input).
With “GATGATTGTTCTCCCAGCTGATGAATTGTTATTTTCGAGTAAACAAATTTTCCTAATCTTTCTGTTCAAGCGCCATCTAC” the figure was 4.89 RPM ratio (pull-down/input).
Consider “GATGATTGTTCTCCCAGCTGATGAATTTTAGTTATCGAGTAAACAAATTTTCCTAATCTTTCTGTTCAAGCGCCATCTAC”, for which the binding signal was 1.33 RPM ratio (pull-down/input).
Take “GATGATTGTTCTCCCAGCTGATGAATTGCATCCCTCGAGTAAACAAATTTTCCTAATCTTTCTGTTCAAGCGCCATCTAC”: the binding signal was 4.21 RPM ratio (pull-down/input).
With “GATGATTGTTCTCCCAGCTGATGAATTCACGCATTCGAGTAAACAAATTTTCCTAATCTTTCTGTTCAAGCGCCATCTAC” the figure was 5.67 RPM ratio (pull-down/input); with “GATGATTGTTCTCCCAGCTGATGAATTGCTGTTATCGAGTAAACAAATTTTCCTAATCTTTCTGTTCAAGCGCCATCTAC”, 2.06 RPM ratio (pull-down/input); with “GATGATTGTTCTCCCAGCTGATGAATTCCGCCACTCGAGTAAACAAATTTTCCTAATCTTTCTGTTCAAGCGCCATCTAC”, 6.15 RPM ratio (pull-down/input).
With “GATGATTGTTCTCCCAGCTGATGAATTTCTAATCTCGAGTAAACAAATTTTCCTAATCTTTCTGTTCAAGCGCCATCTAC” the figure was 0.288 RPM ratio (pull-down/input).
With “GATGATTGTTCTCCCAGCTGATGAATTTGGTTGTTCGAGTAAACAAATTTTCCTAATCTTTCTGTTCAAGCGCCATCTAC” the figure was 5.35 RPM ratio (pull-down/input).
Regarding “GATGATTGTTCTCCCAGCTGATGAATTAGGCATCTCGAGTAAACAAATTTTCCTAATCTTTCTGTTCAAGCGCCATCTAC”, the binding signal was 6.82 RPM ratio (pull-down/input).
With “GATGATTGTTCTCCCAGCTGATGAATTCACTGTATCGAGTAAACAAATTTTCCTAATCTTTCTGTTCAAGCGCCATCTAC” the figure was 0.627 RPM ratio (pull-down/input); with “GATGATTGTTCTCCCAGCTGATGAATTCACGTCATCGAGTAAACAAATTTTCCTAATCTTTCTGTTCAAGCGCCATCTAC”, 0.59 RPM ratio (pull-down/input); with “GATGATTGTTCTCCCAGCTGATGAATTAGGATGTTCGAGTAAACAAATTTTCCTAATCTTTCTGTTCAAGCGCCATCTAC”, 0.82 RPM ratio (pull-down/input).
Regarding “GATGATTGTTCTCCCAGCTGATGAATTTGTTTGGTCGAGTAAACAAATTTTCCTAATCTTTCTGTTCAAGCGCCATCTAC”, the binding signal is 7.49 RPM ratio (pull-down/input).
Turning to “GATGATTGTTCTCCCAGCTGATGAATTTAGCGGATCGAGTAAACAAATTTTCCTAATCTTTCTGTTCAAGCGCCATCTAC”, the binding signal is 0.292 RPM ratio (pull-down/input).
In the case of “GATGATTGTTCTCCCAGCTGATGAATTTCAACGCTCGAGTAAACAAATTTTCCTAATCTTTCTGTTCAAGCGCCATCTAC”, the binding signal was 0.363 RPM ratio (pull-down/input).
In the case of “GATGATTGTTCTCCCAGCTGATGAATTTGTGTGGTCGAGTAAACAAATTTTCCTAATCTTTCTGTTCAAGCGCCATCTAC”, the binding signal is 5.5 RPM ratio (pull-down/input).
With “GATGATTGTTCTCCCAGCTGATGAATTGTTTACCTCGAGTAAACAAATTTTCCTAATCTTTCTGTTCAAGCGCCATCTAC” the figure was 7.12 RPM ratio (pull-down/input); with “GATGATTGTTCTCCCAGCTGATGAATTTGTCTTCTCGAGTAAACAAATTTTCCTAATCTTTCTGTTCAAGCGCCATCTAC”, 4.22 RPM ratio (pull-down/input).

These data come from article PMC12820563, “FoxP3 forms a head-to-head dimer in vivo and stabilizes its multimerization on adjacent microsatellites”.
